Screening data (PubChem BioAssay)
Most compounds without a hit are left out; they make up all but 1.5% or so of the library.
CRFBP-R2 agonist: CRF-BP/CRF-R2 complex agonism. HEK293 CRF-R2/CRF-BP, calcium dye fluorescence (FLIPR); percent of saturating CRF peptide response. activation, % at 13.2 µM. hit rate 0.46% among 350,000;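 active means activation of at least 50%, plus an integration ratio under a set limit after plate pattern correction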
IDE act: boosts human insulin-degrading enzyme activity in HEK cells. FAbeta-B cleavage, fluorescence polarization; 0% vehicle, 100% cell-free pure enzyme wells. activation, % at 5.96 µM. hit rate 0.073% among 340,000. AID 493087;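 active means activation above the mean of all tested compounds plus 3 SD, set per screening campaign, cut at about 17% in these data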
Target sequence (P14735 whole entry, looked up): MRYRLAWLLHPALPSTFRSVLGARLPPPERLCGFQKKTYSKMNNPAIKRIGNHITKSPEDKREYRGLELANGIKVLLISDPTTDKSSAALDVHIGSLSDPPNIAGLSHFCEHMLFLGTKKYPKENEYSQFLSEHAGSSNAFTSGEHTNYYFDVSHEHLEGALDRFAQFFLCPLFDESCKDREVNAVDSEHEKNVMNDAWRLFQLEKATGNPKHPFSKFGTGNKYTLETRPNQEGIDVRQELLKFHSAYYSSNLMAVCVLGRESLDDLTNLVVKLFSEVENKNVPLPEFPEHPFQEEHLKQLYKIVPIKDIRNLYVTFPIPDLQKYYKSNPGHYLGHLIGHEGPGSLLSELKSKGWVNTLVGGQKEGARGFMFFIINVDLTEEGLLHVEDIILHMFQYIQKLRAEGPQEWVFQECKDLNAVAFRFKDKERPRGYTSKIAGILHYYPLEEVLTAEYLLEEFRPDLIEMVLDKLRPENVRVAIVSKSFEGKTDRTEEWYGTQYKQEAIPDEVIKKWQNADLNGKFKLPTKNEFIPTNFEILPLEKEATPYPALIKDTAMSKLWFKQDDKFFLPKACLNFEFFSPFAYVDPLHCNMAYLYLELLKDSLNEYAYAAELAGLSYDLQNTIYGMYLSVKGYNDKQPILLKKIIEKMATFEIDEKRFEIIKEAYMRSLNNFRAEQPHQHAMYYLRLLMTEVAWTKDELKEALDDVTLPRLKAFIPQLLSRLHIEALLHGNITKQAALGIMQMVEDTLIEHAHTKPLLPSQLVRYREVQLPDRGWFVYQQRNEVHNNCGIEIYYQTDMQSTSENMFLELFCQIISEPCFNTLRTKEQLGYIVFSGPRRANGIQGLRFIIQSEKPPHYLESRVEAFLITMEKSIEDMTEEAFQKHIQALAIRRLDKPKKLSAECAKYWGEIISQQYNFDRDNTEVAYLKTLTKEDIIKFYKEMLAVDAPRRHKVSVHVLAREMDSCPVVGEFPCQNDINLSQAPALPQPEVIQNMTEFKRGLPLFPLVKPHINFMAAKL
IDE cell inh: inhibits human insulin-degrading enzyme in HEK cells. hit rate 0.41% among 320,000. inhibition, % at 5.59 µM. FAbetaB cleavage, fluorescence polarization;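 active means percent inhibition above the average of all tested compounds plus 3 SD, set per screening campaign, cut at about 16% in these data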;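 further: IDE supplied by intact live HEK cells; FP after avidin binding of uncleaved biotin substrate so inhibition keeps polarization high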
RTF Ca sens act: cardiac RTF calcium sensitization; IANBD-labeled TnC RTF fluorescence at EC20 calcium; 0% EC20 calcium, 100% full calcium; P19429+P45379; AID 493008; hit rate 0.24% among 340,000; activation, % at 7.2 µM;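 active means activation above the mean over all tested compounds plus 3 SD, cut at about 30% in these data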;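 further: rise in fluorescence read as greater calcium sensitivity of cardiac thin filaments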
RTF Ca sens inh: cardiac RTF calcium desensitization; P19429+P45379; IANBD-labeled cardiac RTF, Ca2+ fluorescence; hit rate 0.12% among 340,000; AID 493244; inhibition, % at 7.15 µM;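 active means inhibition above the mean inhibition of all tested compounds plus 3 SD, cut at about 17% in these data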;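 further: assay run at fixed EC70 calcium of 1.6 mM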
CRFR2-BP antag: blocks CRF-induced signaling of the CRF-BP/CRF-R2 complex | AID 588475 | hit rate 0.59% among 350,000 | HEK293 CRF-R2/CRF-BP, CRF-induced calcium fluorescence | inhibition, % at 11.8 µM;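 active means inhibition of the ligand-induced calcium signal above about 50% at the single tested concentration, limit read from the data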
Hits are given with their value; n = inactive; x = no result given.

SMILES	CRFBP-R2 agonist	IDE act	IDE cell inh	RTF Ca sens act	RTF Ca sens inh	CRFR2-BP antag
CC(C)NC(=O)CCNC(=O)c1ccc(F)cc1	n	n	n	n	n	n
O=C(CC(CC(=O)c1ccccc1)c1ccncc1)c1ccccc1	n	n	x	n	n	86.3
CCCC(=O)NC(=S)Nc1ccc(S(=O)(=O)Nc2ccc(OCC)cc2)cc1	55	n	n	n	n	n
CC1CN(S(=O)(=O)c2ccc(C(=O)Nc3nncs3)cc2)CC(C)O1 (stereo unspecified)	n	25.8	n	n	n	n
C=CCn1c(SCc2c(C)noc2C)nc2sc(C)c(C)c2c1=O	n	n	n	n	n	74
Cc1ccnc(N/C=C(/NC(=O)c2ccccc2)C(=O)N/N=C\c2ccc(Cl)cc2)n1	n	n	32.0	n	n	n
Cc1cc(C)nc(/N=C(\N)Nc2ccc(CC(=O)OC(C)C)cc2)n1	101.3	n	n	n	n	n
COC(=O)c1ccc(OCc2cc(=O)n3ccsc3n2)cc1	n	n	n	n	n	n
CCCCNC(=O)[C@H]1C[C@H]1[C@@H](O)[C@H](CO)NC(=O)[C@H](COCc1ccccc1)NC(=O)OC(C)(C)C	n	n	n	n	n	n
Cc1c(Cl)cccc1N1C(=O)c2ccccc2C1=O	n	n	n	n	n	50.7
Cc1nnsc1NC(=O)OCc1ccc(Cl)cc1Cl	n	n	n	n	n	n
COc1ccc(NC(=O)c2cc(-c3ccccc3OC)on2)cc1	n	n	n	n	n	54
CCC(C)[C@H](NC(=O)N1CCC(C)CC1)C(=O)OC (stereo partly specified)	n	n	n	43.5	n	n
O=C(NCN1CCCCC1)c1cnccn1	n	n	n	n	n	50.8
CC(C)CC(C(=O)Nn1cnnc1)N1C(=O)c2ccccc2C1=O (stereo unspecified)	n	n	n	n	n	59
C/[N+]([O-])=C\C1C(=O)CC(C)(C)CC1=O	n	n	n	n	n	53.4
Cc1ccc(NS(=O)(=O)c2ccc(C(=O)Nc3nncs3)cc2)cc1	n	n	n	n	n	110.5
CCc1ccc([C@@H]2CC=C(C(=O)O)[C@H](c3ccc(C(C)(C)C)cc3)N2S(=O)(=O)c2ccc(C)cc2)cc1	n	n	n	n	n	50.4
CCC(C)[C@H](NC(=O)N1CCCC1)C(=O)OC (stereo partly specified)	n	n	n	n	n	n
CC(C)(c1ccccc1)c1ccc(OCC(O)CNC2CCN(Cc3ccccc3)CC2)cc1 (stereo unspecified)	n	n	n	n	n	n
Cc1nn(C)c(Cl)c1NC(=O)OCc1ccc(Cl)cc1Cl	n	n	n	n	n	51.8
O=C(Nc1ccc(N2CCCCCC2)cc1)c1ccccc1Cl	n	n	n	n	n	80.9
COc1ccc(O)c(C(=O)c2cnc3c(c2)c(=O)[nH]c(=O)n3C)c1	n	n	n	n	n	n
Cc1ccc(NS(=O)(=O)c2ccc(C(=O)N3CC(C)CC(C)C3)cc2)cc1 (stereo unspecified)	117.2	n	n	n	n	n
CCCN(CCC)S(=O)(=O)c1ccc(C(=O)Nc2nnc(-c3cc(OC)cc(OC)c3)o2)cc1	n	n	n	n	n	n
SMILES	CRFBP-R2 agonist	IDE act	IDE cell inh	RTF Ca sens act	RTF Ca sens inh	CRFR2-BP antag
C=CCN(CC(=O)NCc1ccccc1)C(=O)c1csnn1	n	n	n	n	n	87
CCCc1nnc(NC(=O)Cn2c(=O)oc3ccccc32)s1	n	n	n	n	n	n
CNC(=O)C[C@@H]1C(=O)N(C2CCCCC2)CC1(C)C	n	x	x	x	x	n
C#CCOCCOCCOCCNc1nc(N2CCN(C(=O)CCCCCCCCCCNC(=O)Cn3cc(CCCCCN)nn3)CC2)nc(N2CCN(C(=O)CCCCCCCCCCNC(=O)[C@@H](CCSC)n3cc(CCO)nn3)CC2)n1	n	31	n	n	n	n
COc1ccc(C(=O)O/N=C(\N)Cc2ccc(Cl)c(Cl)c2)cc1OC	n	n	n	n	n	110
CCOC(=O)Oc1ccc2c(=O)c(Oc3cccc(C)c3)coc2c1	n	n	n	n	n	52
O=C(O)CN1C(=O)C=CC1=O	n	x	x	x	x	n
COC(=O)Cn1cc(/C=C/c2cc[n+](C)cc2)c2ccccc21	51.2	n	n	86.2	n	n
CC(C)c1ccc(NC(=S)N2CCN(S(=O)(=O)c3ccccc3)CC2)cc1	n	n	n	n	n	n
O=C(CCc1nc2sc3c(c2c(=O)[nH]1)CCCC3)N1CCN(c2ccccc2)CC1	n	n	n	n	n	n
Cc1c(Cl)ccc2c1NC(=O)C21NC(CCC(N)=O)[C@H]2C(=O)N(c3ccc(Cl)cc3)C(=O)[C@H]21 (stereo partly specified)	n	n	n	n	n	50
CC1CCN(S(=O)(=O)c2ccc3c(c2)N(CC(=O)NCCCN2CCCC(C)C2)C(=O)CS3)CC1 (stereo unspecified)	n	n	n	n	n	n
CN(C)S(=O)(=O)c1cccc(NC(=O)c2cccc(S(=O)(=O)N3CCCCCC3)c2)c1	n	n	x	n	n	n
Cc1nnc(SCC(=O)c2cc(C)n(C3CC3)c2C)s1	51.8	n	n	n	n	n
CC(=O)NCCC(=O)N(C)CC1CCN(CCc2cccc(C(F)(F)F)c2)CC1	n	n	x	n	n	n
CC(C)c1ccc(NC(=O)CSc2nc(=O)n(CCCN3CCOCC3)c3c2CCCC3)cc1	n	n	n	n	n	n
O=C(OCc1cc(=O)n2ccsc2n1)C1(c2ccccc2)CC1	n	x	x	x	x	71.4
CCOCCn1c(SCC(=O)OCc2ccccc2)nc2c1c(=O)[nH]c(=O)n2C	56	n	n	n	n	n
O=C(Nc1ccnn1C1CCN(Cc2ccccc2F)CC1)C1CCCC1	n	n	n	n	n	n
CCN(CC)c1nc(C=Cc2ccc(N(C)C)cc2)c2nccnc2n1	215	x	x	x	x	n
O=C(c1ccc([N+](=O)[O-])cc1)N(Cc1ccc(Cl)cc1)N1C(=O)CCCC1=O	157.2	n	n	n	n	n
CC(C)(CO)NCC#Cc1ccccc1	n	n	n	34	n	n
Cc1cc(C2C(C#N)=C(N)SC(N)=C2C#N)c(C)s1	104.0	n	n	41.1	n	n
O=[N+]([O-])c1ccc(O)c(/C=N\N=C2c3ccccc3-c3ccccc32)c1	84	n	n	n	n	74
CC1(C)CC(NC(=O)c2ccccc2NS(=O)(=O)c2ccc(Br)cc2)CC(C)(C)N1	n	n	x	n	n	n
CCCC1CC(C#N)N(N(C)C)C1=C(C#N)C#N (stereo unspecified)	n	n	n	n	n	52
CC[n+]1c(/C=C/c2ccc(N(C)C)cc2)ccc2ccccc21	n	n	n	n	n	n
CCn1c(=O)c(C(=O)NNC(=O)c2ccccc2F)c(O)c2ccccc21	99.9	n	n	n	n	n
